The source made the active and inactive calls.
Key:
[1] = optical density shifts of acrAB sulA E. coli – strain DRC41, OD650, 48 h, E. coli filamentation inducer project, primary screen (AID 1152); conditions: higher = more signal, called active from +8 up or from −8 down;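 also: E. coli MC1000 strain DRC41 lacking acrAB efflux pump and sulA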
[2] = probe aLefty1 binding on compound microarray – biochemical, small-molecule microarray, 635/667 nm fluorescence, primary screen (AID 1153); conditions: higher = more signal;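 also: score merges spot fluorescence with signal-to-noise ratio from the scanned slide images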
[3] = plasmodial surface anion channel blockers, osmotic lysis – cell-based, P. falciparum Indochina, OD700, 1 h, primary screen (AID 1154); conditions: P. falciparum Indochina infected RBC osmotic lysis, higher = more signal, called active from +8 up or from −8 down
[4] = plasmodial surface anion channel blockers, osmotic lysis – cell-based, P. falciparum Indochina, OD700, 2 h, primary screen (AID 1155);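 also: lysis reports solute entry through the parasite surface anion channel PSAC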; conditions: P. falciparum Indochina infected erythrocytes, higher = more signal, called active from +8 up or from −8 down
[5] = changes in parasitized red cell lysis, either direction – P. falciparum Indochina, OD700, 3 h, PSAC antagonist project, primary screen (AID 1156); conditions: P. falciparum-infected erythrocytes, osmotic lysis, higher = more signal, called active from +8 up or from −8 down
[6] = plasmodial surface anion channel blockers, osmotic lysis – cell-based, P. falciparum Indochina, OD700, 18 h, primary screen (AID 1157); conditions: P. falciparum Indochina infected erythrocytes, osmotic lysis OD700, 18 h; higher = more signal, called active from +8 up or from −8 down
[7] = S6 kinase pathway phospho-S6 level changes – cell-based, A549, cytoblot, luminescence, serum-stimulated, primary screen (AID 1158); conditions: 5 h, higher = more signal;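 also: serum-stimulated A549 lung adenocarcinoma cells; signal is phosphorylated S6 detected by cytoblot immunostaining with HRP secondary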
[8] = target: NADPH oxidase 2 (Homo sapiens) (UniProt P04839); assay: compounds shifting NOX2 Amplex Red fluorescence – cell-based, HEK293-NOX2, PMA-stimulated, NOX inhibitor project, primary screen (AID 1159); conditions: 45 min, higher = more signal, called active from +8 up or from −8 down; also: test concentration not given here
[9] = target: NADPH oxidase 4 (Homo sapiens) (UniProt Q9NPH5); assay: compounds shifting NOX4 Amplex Red fluorescence – cell-based, HEK293-NOX4, tetracycline-induced, NOX inhibitor project, primary screen (AID 1160); conditions: HEK293-NOX4, Amplex Red H2O2 fluorescence, 45 min; higher = more signal, called active from +8 up or from −8 down
[10] = target: NADPH oxidase 5 (Homo sapiens) (UniProt Q96PH1); assay: compounds shifting NOX5 Amplex Red fluorescence – cell-based, HEK293-NOX5, NOX inhibitor project, primary screen (AID 1161); conditions: HEK293-NOX5, ionomycin, 45 min, higher = more signal
[11] = compound effects on lung adenocarcinoma cell viability – A549, calcein-AM fluorescence, 48 h, basal, profiling panel (AID 1162); conditions: higher = more signal; also: test concentration not given here
[12] = compound effects on differentiated 3T3-L1 adipocyte viability – cell-based, 3T3-L1 adipocytes, calcein-AM fluorescence, 48 h, basal, profiling panel (AID 1163); conditions: 3T3-L1 adipocytes viability, higher = more signal; also: test concentration not given here
[13] = compound effects on hepatocellular carcinoma cell viability – HepG2, calcein-AM fluorescence, 48 h, basal, profiling panel (AID 1164); conditions: higher = more signal; also: test concentration not given here
[14] = compound effects on multiple myeloma cell viability – MM1S, calcein-AM fluorescence, 48 h, basal, profiling panel (AID 1165); conditions: higher = more signal; also: test concentration not given here
[15] = calcein-AM signal in unstimulated myeloma cells – cell-based, calcein-AM fluorescence, 48 h, PK04 Diversity Set, profiling panel (AID 1166); conditions: RPMI8226 myeloma viability, higher = more signal;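 also: cells grown under basal conditions without added stimulus; test concentration not given here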
[16] = JC-1 mitochondrial signal, unstimulated HepG2 cells – cell-based, JC-1 fluorescence, 24 h, 100 nL compound, profiling panel (AID 1167); conditions: HepG2 mitochondrial potential, higher = more signal; also: test concentration not given here
[17] = JC-1 mitochondrial signal, unstimulated adipocytes – cell-based, JC-1 fluorescence, 3T3-L1 adipocytes, 24 h, 100 nL compound, profiling panel (AID 1168); conditions: JC-1 mitochondrial fluorescence, higher = more signal, called active from +8 up or from −8 down; also: test concentration not given here
[18] = JC-1 mitochondrial signal, unstimulated myeloma cells – cell-based, JC-1 fluorescence, RPMI8226, 24 h, 100 nL compound, profiling panel (AID 1169); conditions: JC-1 mitochondrial potential fluorescence, higher = more signal; also: test concentration not given here
[19] = JC-1 mitochondrial signal, unstimulated MM1S myeloma – cell-based, JC-1 fluorescence, 24 h, 100 nL compound, profiling panel (AID 1170); conditions: MM1S mitochondrial potential, higher = more signal; also: test concentration not given here
[20] = resazurin metabolic signal in A549 cells – cell-based, resazurin fluorescence, 24 h, PK04 Diversity Set, profiling panel (AID 1171); conditions: A549 viability, higher = more signal, called active from +8 up or from −8 down; also: test concentration not given here

Sequence of NADPH oxidase 2 (Homo sapiens) (P04839 whole entry, looked up): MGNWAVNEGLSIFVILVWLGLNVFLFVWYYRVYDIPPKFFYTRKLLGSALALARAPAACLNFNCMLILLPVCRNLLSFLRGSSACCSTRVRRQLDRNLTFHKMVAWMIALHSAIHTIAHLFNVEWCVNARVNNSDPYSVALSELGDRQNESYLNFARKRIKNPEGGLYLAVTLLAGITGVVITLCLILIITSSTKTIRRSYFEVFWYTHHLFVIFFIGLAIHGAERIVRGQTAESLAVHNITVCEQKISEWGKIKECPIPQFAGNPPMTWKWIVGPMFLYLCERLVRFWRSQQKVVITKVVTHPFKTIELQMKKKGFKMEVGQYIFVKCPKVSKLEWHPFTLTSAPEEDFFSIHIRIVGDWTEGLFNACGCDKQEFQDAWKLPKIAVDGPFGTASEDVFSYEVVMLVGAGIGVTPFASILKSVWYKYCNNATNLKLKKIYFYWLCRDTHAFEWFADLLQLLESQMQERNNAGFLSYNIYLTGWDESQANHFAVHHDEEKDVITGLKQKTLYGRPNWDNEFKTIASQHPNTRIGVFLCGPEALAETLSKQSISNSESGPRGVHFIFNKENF
Sequence of NADPH oxidase 5 (Homo sapiens) (Q96PH1 whole entry, looked up): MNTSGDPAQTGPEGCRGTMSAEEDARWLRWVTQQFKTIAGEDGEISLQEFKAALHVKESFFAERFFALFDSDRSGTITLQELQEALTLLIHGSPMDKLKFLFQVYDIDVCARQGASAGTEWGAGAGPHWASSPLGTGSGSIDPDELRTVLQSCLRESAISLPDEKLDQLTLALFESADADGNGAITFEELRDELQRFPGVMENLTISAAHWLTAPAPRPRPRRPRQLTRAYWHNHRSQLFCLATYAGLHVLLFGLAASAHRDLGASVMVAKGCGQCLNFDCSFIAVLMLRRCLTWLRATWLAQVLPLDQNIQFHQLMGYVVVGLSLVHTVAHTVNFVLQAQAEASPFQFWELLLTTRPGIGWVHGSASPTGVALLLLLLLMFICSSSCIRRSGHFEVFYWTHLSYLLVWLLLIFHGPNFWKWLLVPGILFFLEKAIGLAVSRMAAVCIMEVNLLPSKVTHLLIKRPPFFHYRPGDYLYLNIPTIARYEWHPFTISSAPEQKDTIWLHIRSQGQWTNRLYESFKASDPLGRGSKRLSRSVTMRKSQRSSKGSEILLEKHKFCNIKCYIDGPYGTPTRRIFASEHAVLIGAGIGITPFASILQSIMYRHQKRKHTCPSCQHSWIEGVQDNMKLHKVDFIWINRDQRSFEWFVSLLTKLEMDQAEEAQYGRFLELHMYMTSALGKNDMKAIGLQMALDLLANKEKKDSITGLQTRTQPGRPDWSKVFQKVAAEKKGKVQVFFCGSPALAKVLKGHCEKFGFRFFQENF
Sequence of NADPH oxidase 4 (Homo sapiens) (Q9NPH5 whole entry, looked up): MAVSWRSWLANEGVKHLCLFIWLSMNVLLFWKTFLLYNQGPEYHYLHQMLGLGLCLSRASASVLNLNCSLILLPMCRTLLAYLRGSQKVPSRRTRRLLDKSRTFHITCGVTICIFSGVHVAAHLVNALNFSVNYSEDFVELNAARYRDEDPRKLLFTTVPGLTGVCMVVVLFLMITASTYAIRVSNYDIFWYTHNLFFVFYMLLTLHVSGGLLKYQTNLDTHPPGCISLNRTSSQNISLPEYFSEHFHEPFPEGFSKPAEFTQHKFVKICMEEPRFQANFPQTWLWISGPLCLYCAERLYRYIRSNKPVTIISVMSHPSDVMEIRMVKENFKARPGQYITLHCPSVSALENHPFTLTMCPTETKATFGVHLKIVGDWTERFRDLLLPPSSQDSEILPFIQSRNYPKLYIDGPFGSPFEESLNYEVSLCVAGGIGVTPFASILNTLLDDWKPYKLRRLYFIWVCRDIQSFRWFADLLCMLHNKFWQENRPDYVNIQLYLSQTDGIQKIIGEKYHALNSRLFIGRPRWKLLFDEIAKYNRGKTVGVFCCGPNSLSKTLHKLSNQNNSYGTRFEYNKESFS

Structure (SMILES)	z-score [1]	composite z-score [2]	z-score [3]	z-score [4]	z-score [5]	z-score [6]	z-score [7]	z-score [8]	z-score [9]	z-score [10]	z-score [11]	z-score [12]	z-score [13]	z-score [14]	z-score [15]	z-score [16]	z-score [17]	z-score [18]	z-score [19]	z-score [20]
CCCNC(=O)OC[C@H]1O[C@H](CCON=C(C)CCC(=O)OC[C@H]2O[C@H](c3ccccc3)C=C[C@@H]2Oc2ccc(OC)cc2)C=C[C@@H]1Oc1ccc(OC)cc1	0.3 (inactive)	-0.0477	2.17 (inactive)	0.767 (inactive)	0.753 (inactive)	0.49 (inactive)	-0.441	-0.245 (inactive)	0.337 (inactive)	-0.295	0.415	0.354	-0.208	-1.31	-0.303	1.26	0.000229 (inactive)	0.625	0.33	0.748 (inactive)
COC(=O)CC=C[C@@H](C)[C@@H](C=NO[C@H](C)c1cn([C@@H]2COC[C@H]2O)nn1)NS(=O)(=O)c1ccc(C)cc1	0.876 (inactive)	-0.274	1.43 (inactive)	0.269 (inactive)	0.785 (inactive)	0.465 (inactive)	0.459	-0.283 (inactive)	0.891 (inactive)	0.309	0.802	-0.628	1.16	0.111	0.188	-0.156	0.766 (inactive)	0.556	-1.25	-1.14 (inactive)
CC(=O)O[C@H]1C2=CO[C@H](C)[C@H]3[C@H]4C5=C([C@H](O)[C@H]6O[C@H]6C5=O)[C@H](OC4C)[C@@]23C(=O)[C@@H]2O[C@@H]21 (stereo not given in full)	-0.16 (inactive)	-0.0477	-0.312 (inactive)	-0.431 (inactive)	0.128 (inactive)	0.1 (inactive)	-1.05	-0.717 (inactive)	-0.891 (inactive)	-0.242	-1.7	-0.827	-3.46	-3.43	-3.37	-3	0.12 (inactive)	-0.871	-2.88	-2.43 (inactive)
CC(C)CON=C1C[C@@H](O)[C@@H](O)[C@@H]2[C@@H]3C(=O)N(c4ccc(F)cc4F)C(=O)[C@@H]3CC[C@H]12	-0.619 (inactive)	0.144	1.17 (inactive)	-0.996 (inactive)	0.12 (inactive)	-1.09 (inactive)	-0.0969	-1.13 (inactive)	0.632 (inactive)	0.178	0.0042	-0.934	-0.222	0.597	-0.567	0.861	-0.131 (inactive)	0.541	-1	0.495 (inactive)
